# From PubChem BioAssay (NCI)
# Several values for one entry are separate records, joined by “and”; a condition that tells them apart may be missing. Equal entries are not always repeated. About 83,000 compounds went through this panel and 20% of them were active in at least one assay; those are over-represented in the sample as a whole.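 Note: values are percent growth. 100 is the growth of untreated cells, values between 100 and 0 indicate rising inhibition; between -100 and 0 indicates cell death.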 A number with no mark means an inactive call. Activity calls are given as the source filed them. Rule for the calls: active = growth percent below 10; inactive = the rest.
# Tested on: HL-60(TB) leukemia
# Assay: NCI-60 one-dose screen, 48 h (100 = growth as untreated, 0 = no growth, -100 = all killed)
structure (smiles),measurement,setting,value
N#Cc1ccc(-c2ccc3c(c2)NC(=O)/C3=C\c2ccc[nH]2)cc1,growth,10 µM unless noted,101%
O=c1[nH]cc(F)c(=O)[nH]1,growth,10 µM,59.7%
same,growth,25 µM,47.9%
same,growth,50 µM,77.6%
CCOC(=O)c1sc2ncnc(Nc3ccc(NC(=O)Nc4ccc(Cl)cc4)cc3)c2c1C,growth,10 µM unless noted,91.4%
COc1ccc2c(O)c(/C=C3\N=Nc4ncccc43)oc2c1C[C@H]1CCNC[C@H]1F,growth,10 µM unless noted,-45.4% (active)
COc1ccc(Cl)cc1C(=O)NCCc1ccc(S(=O)(=O)NC(=O)NC2CCCCC2)cc1,growth,10 µM,121% and 103%
same,growth,100 µM,94.2%
Oc1cccc(Nc2nccc(-c3ccc4ccccc4c3)n2)c1,growth,10 µM unless noted,0.229% (active)
CCc1ccccc1-n1c(N)c(C#N)c(-c2ccc(OC)c(OC)c2)c(C#N)c1=O,growth,10 µM,113%
same,growth,100 µM,122%
CC#C[C@]1(O)CC[C@H]2[C@@H]3CCC4=CC(=O)CCC4=C3[C@@H](c3ccc4c(c3)OCO4)C[C@@]21C,growth,10 µM,67.5%
same,growth,100 µM,-22.9% (active)
CCCCCCCCCCCCCCCc1ccc(Cl)c(O)c1Cl (tested in a mixture with another compound),growth,0.25 µM,18.3%
same,growth,10 µM,118%
COc1cc(-c2nc(SC(C)C)nc(Nc3cccc(C)c3)c2C#N)cc(OC)c1OC,growth,10 µM unless noted,98.3%
Cc1ccc(-c2nc([P+](c3ccccc3)(c3ccccc3)c3ccccc3)c(N3CCOCC3)o2)cc1,growth,10 µM unless noted,-27.7% (active)
S=P(N1CC1)(N1CC1)N1CC1,growth,10 µM,99.5% and 32.7%
same,growth,100 µM,9.95% (active)
CC/C(=C(\c1ccccc1)c1ccc(OCCN(C)C)cc1)c1ccccc1,growth,10 µM,39.6%
same,growth,12.5 µM,-57.1% (active)
COc1ccc(C(=O)/C=C/c2ccc(OCc3ccc(Cl)cc3)cc2)cc1OC,growth,10 µM,81.2%
same,growth,100 µM,18.7%
O=C(O)c1sccc1O,growth,10 µM,62.6%
same,growth,100 µM,3.63% (active)
CC1(C)CC[C@]2(c3nnc(-c4ccncc4)o3)CC[C@H]3C(=CC[C@H]4[C@@]3(C)CC[C@H]3C(C)(C)C(=O)CC[C@]43C)[C@@H]2C1,growth,10 µM unless noted,3% (active)
CCN(CC)CCOc1ccc(/C(=C(/C)c2ccccc2)c2ccc(OC(C)=O)cc2)cc1,growth,10 µM unless noted,117%
CC(=O)/C=C/c1ccc(N(C)Cc2ccc(C(C)(C)C)cc2)cc1,growth,10 µM,53.9%
same,growth,100 µM,-48.9% (active)
CC(=O)/C=C/c1ccc(OCc2ccc(C(C)(C)C)cc2)cc1,growth,10 µM,59.5%
same,growth,100 µM,-32.4% (active)
CC(=O)/C=C/c1ccc(N(CCO)Cc2ccc(C(C)(C)C)cc2)cc1,growth,10 µM,69.6%
same,growth,100 µM,-55.3% (active)
Cc1[nH]c(-c2nc3ccccc3[nH]2)c(C)c1C(=O)NC(C)C1CCCCC1 (configuration not stated),growth,10 µM,98.3%
same,growth,100 µM,-83.4% (active)
CC(=O)O[C@H]1C(=O)[C@@]2(C)[C@H]([C@H](OC(=O)c3ccccc3)[C@]3(O)C[C@H](OC(=O)[C@H](O)[C@@H](NC(=O)c4ccccc4)c4ccccc4)C(C)=C1C3(C)C)[C@]1(OC(C)=O)CO[C@@H]1C[C@@H]2O,growth,0.01 µM,-8.36% (active)
same,growth,2.5 µM,-43.6% (active)
same,growth,5 µM,-42.4% (active)
same,growth,10 µM,-12.3% (active) and -35.8% (active)
COc1cccc2c1C(=O)c1c(O)c3c(c(O)c1C2=O)C[C@@](O)(C(=O)CO)C[C@@H]3OC1CC(N)C(O)C(C)O1 (some centres not stated),growth,0.0025 µM,100%
same,growth,2.5 µM,81.9%
same,growth,10 µM,-21.8% (active)
CN1CCN(Cc2occc(=O)c2O)CCN(C)CCN(Cc2occc(=O)c2O)CC1,growth,10 µM unless noted,98.8% and 48.1%
O=C(/C=C/c1cccc(Oc2ccc(Cl)cc2)c1)c1ccccc1,growth,10 µM,73.9%
same,growth,100 µM,-51.8% (active)
COc1ccc(-c2nsc3c2NC(=O)CC3c2ccc(F)cc2)cc1 (configuration not stated),growth,10 µM unless noted,7.88% (active)
CN(Cc1cnc2nc(N)nc(N)c2n1)c1ccc(C(=O)N[C@@H](CCC(=O)O)C(=O)O)cc1,growth,2.5 µM,27%
same,growth,10 µM,24.1%
COc1ccc(C(=O)/C=C/c2ccc(OCc3cccc(C(F)(F)F)c3)c(OC)c2)cc1OC,growth,10 µM,36.4%
same,growth,100 µM,-17.8% (active)
Cc1c2oc3c(C)ccc(C(=O)N[C@@H]4C(=O)N[C@H](C(C)C)C(=O)N5CCC[C@H]5C(=O)N(C)CC(=O)N(C)[C@@H](C(C)C)C(=O)O[C@H]4C)c3nc-2c(C(=O)N[C@@H]2C(=O)N[C@H](C(C)C)C(=O)N3CCC[C@H]3C(=O)N(C)CC(=O)N(C)[C@@H](C(C)C)C(=O)O[C@H]2C)c(N)c1=O,growth,0.0025 µM,42.6%
same,growth,10 µM,-24.3% (active)
